# Sampled rows, rich in hits. Any-hit rate of the full collection: about 13%.
# USP10 inh: blocks human USP10 ubiquitin-rhodamine cleavage; 47,000 compounds, 1.1% hits; Q14694; purified USP10, Ub-rhodamine fluorescence, 60 min; inhibition, % at 20 µM
# USP28 inh: blocks human USP28 ubiquitin-rhodamine cleavage | Q96RU2 | purified USP28, Ub-rhodamine cleavage fluorescence, 30 min | inhibition, % at 25 µM | 47,000 compounds, 3% hits | AID 1645857
# Target sequence (Q96RU2 whole entry, looked up): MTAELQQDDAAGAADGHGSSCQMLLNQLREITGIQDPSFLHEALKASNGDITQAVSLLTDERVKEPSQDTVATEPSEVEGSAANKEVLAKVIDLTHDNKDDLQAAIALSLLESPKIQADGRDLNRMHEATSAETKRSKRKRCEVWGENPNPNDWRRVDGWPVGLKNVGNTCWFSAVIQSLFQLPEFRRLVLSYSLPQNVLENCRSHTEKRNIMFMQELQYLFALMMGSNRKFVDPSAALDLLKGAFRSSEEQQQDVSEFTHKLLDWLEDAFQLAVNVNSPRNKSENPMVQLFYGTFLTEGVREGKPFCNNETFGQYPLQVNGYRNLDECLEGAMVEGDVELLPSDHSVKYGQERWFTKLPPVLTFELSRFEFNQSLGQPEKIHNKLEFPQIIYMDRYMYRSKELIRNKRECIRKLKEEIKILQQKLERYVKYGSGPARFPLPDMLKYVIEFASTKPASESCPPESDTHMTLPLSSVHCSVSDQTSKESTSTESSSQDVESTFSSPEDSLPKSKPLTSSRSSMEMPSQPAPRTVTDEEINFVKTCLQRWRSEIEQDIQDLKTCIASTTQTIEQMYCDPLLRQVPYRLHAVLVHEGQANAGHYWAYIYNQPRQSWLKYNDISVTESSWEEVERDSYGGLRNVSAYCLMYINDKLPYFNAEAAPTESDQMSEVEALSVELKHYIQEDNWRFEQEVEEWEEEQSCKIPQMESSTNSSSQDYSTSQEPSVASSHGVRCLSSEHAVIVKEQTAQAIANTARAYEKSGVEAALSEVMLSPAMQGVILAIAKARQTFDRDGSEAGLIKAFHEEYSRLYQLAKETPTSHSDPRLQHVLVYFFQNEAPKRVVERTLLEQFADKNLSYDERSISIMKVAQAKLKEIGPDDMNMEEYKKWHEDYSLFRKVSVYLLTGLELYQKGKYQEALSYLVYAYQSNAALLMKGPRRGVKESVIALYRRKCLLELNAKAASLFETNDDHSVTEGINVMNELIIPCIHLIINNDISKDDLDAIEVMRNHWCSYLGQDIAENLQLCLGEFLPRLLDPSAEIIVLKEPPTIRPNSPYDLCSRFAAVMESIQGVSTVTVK
# USP30 block: blocks human USP30 ubiquitin-rhodamine cleavage; purified USP30, Ub-rhodamine cleavage fluorescence; inhibition, % at 25 µM; 47,000 compounds, 5.3% hits; AID 1645860
# USP8 block: blocks human USP8 ubiquitin-rhodamine cleavage; 47,000 compounds, 4.2% hits; purified USP8, Ub-rhodamine cleavage fluorescence, 30 min; P40818; inhibition, % at 20 µM
# USP17 block: blocks human USP17 ubiquitin-rhodamine cleavage. A8MUK1. purified USP17, Ub-rhodamine cleavage fluorescence, 3 h. inhibition, % at 50 µM. 47,000 compounds, 6.5% hits. AID 1645855
# Hits are given with their value; . = inactive; / = no result shown. Rule as the data show it: active = inhibition above about 30%; inactive = the rest.
SMILES,USP10 inh,USP28 inh,USP30 block,USP8 block,USP17 block
Cc1n[nH]c(C)c1CCc1nc2c3ccccc3nc(SCC(=O)c3ccc(F)cc3)n2n1,.,.,71,.,53
Cc1ccc(-n2c(=O)[nH]c3c(C(N)=O)nc(-c4ccc(OCc5ccccc5)cc4)nc32)cc1,.,.,.,.,.
CC(=O)N[C@@H]1C[C@H](c2cccc(-c3ccc(F)cc3)c2)O[C@@H]2CCC[C@@H]12,.,.,.,.,.
COc1cccc(NC(=O)C(C)n2cnc3nc(N4CCCCC4)ncc3c2=O)c1 (stereo unspecified),.,.,.,.,.
Cc1ccc(-c2cc3nc(Nc4ccc(C(N)=O)cc4)ccn3n2)cc1,.,.,.,71,/
CCN1C(=O)c2c(C(=O)NC(C)C)ncn2CC1(C)C(=O)NCc1ccc(OC)cc1 (stereo unspecified),.,.,.,.,.
CC1CCCN(CCCNC(=O)C2CCN(c3nc4ccccc4[nH]3)CC2)C1 (stereo unspecified),.,.,.,.,.
COc1ccc(CCNCc2cc3c(C)nn(-c4ccccc4)c3[nH]c2=O)cc1OC,.,.,.,.,.
O=C(Nc1ccc(F)cc1)N1CCCC1c1nc(-c2ccc(F)cc2F)no1 (stereo unspecified),.,.,.,.,.
O=C(O)CCSc1nnc(-c2ccc(O)cc2)n1Cc1ccccc1,.,.,.,.,.
O=C(Cn1cnc2c(nc3n2CCCCC3)c1=O)NCc1ccco1,.,.,.,.,.
CN1CCN(c2ccc(-c3nc(-c4ccc(F)cc4)no3)nn2)CC1,.,.,.,.,.
O=C(Cn1c(=O)n(Cc2ccc3c(c2)OCO3)c(=O)c2ncccc21)NCc1ccccc1,.,62,85,38,76
Cc1[nH]c(C(=O)Nc2ccccc2F)c(C)c1S(=O)(=O)N1CCOCC1,.,.,.,.,.
O=S(=O)(c1cccc(F)c1)N1CCc2nc3ccccc3n2CC1,.,.,.,.,91
CC(=O)Cn1c(CN(Cc2ccccc2)Cc2ccccc2)nc2c1c(=O)n(C)c(=O)n2C,.,.,.,.,.
CNc1cc(C2CCCN2C(=O)c2ccc3ncccc3c2)nc(C)n1 (stereo unspecified),.,.,.,.,/
COc1ccc(-c2cc(-c3nnc(CSc4nc5ccccc5n4C)o3)c3ccccc3n2)cc1OC,.,.,.,.,58
O=C(NCCc1nc(-c2ccc3c(c2)OCO3)n[nH]1)c1cccc(Br)c1,.,.,.,.,38
O=c1c2c(-c3ccccc3)csc2ncn1Cc1ccc2c(c1)OCO2,.,39.8,.,.,.
CCn1c(=O)c2sccc2n2c(CCC(=O)NC3CCCC3)nnc12,.,.,.,.,.
Cc1cc(O)c2c3c(c(O)c4c(c13)O[C@@H](C)C4(C)C)C(=O)C2=O,.,31,.,.,83
O=C1CC(c2ccccc2)Cc2nc(NCc3ccco3)ncc21 (stereo unspecified),.,.,.,.,.
O=C(NCc1ccc(F)cc1)c1noc2c1CCc1sccc1-2,.,.,.,.,.
COc1ccccc1Nc1c(-c2nc(C)no2)cnc2nc(C)ccc12,.,.,.,.,.
SMILES,USP10 inh,USP28 inh,USP30 block,USP8 block,USP17 block
Cc1nc(-c2ccc3c(c2)nnn3CCN2CCCCC2)no1,.,.,.,.,.
CCNC(=O)C1(Cc2cc(-c3ccccc3)no2)CCCN(C(=O)Cc2ccccc2F)C1 (stereo unspecified),.,.,.,.,.
Cc1nc(C2CN(C(=O)CCc3nc(C4CC4)no3)CCO2)n[nH]1 (stereo unspecified),.,.,.,.,.
CC(=O)c1cccc(NC(=O)c2sc3nc(-c4cccc([N+](=O)[O-])c4)cn3c2C)c1,.,.,.,58,.
Cc1cc(C)n2nc(C(=O)NCc3ccc(Cl)cc3)nc2n1,.,.,.,.,.
Cc1ccc(C(=O)c2cn(CC(=O)Nc3ccc(F)c(F)c3)c3ccc(F)cc3c2=O)cc1,.,.,.,.,.
Cc1ccc(C)c(NC(=O)c2c(C)sc3c(=O)n(C(C)C)cnc23)c1,.,.,45,.,44
CC1=NS(=O)(=O)c2cccnc2N1c1cc(C)cc(C)c1,.,.,.,.,.
O=C(COC(=O)CCc1nc2ccccc2[nH]c1=O)Nc1ccc([N+](=O)[O-])cc1,.,.,.,81,.
CCCc1nnsc1C(=O)N1CCOCC1c1ncc(C)[nH]1 (stereo unspecified),.,.,.,.,.
Cc1cc(Cl)ccc1NC(=O)CCS(=O)(=O)c1ccc2c(c1)OCC(=O)N2,.,.,.,.,34
N#Cc1ccccc1COC(=O)c1ccc2ccccc2n1,.,62.2,.,.,.
